Structures are written as SMILES. ± gives the standard deviation of the averaged measurements.

In the assay the test system is DLD1. The assay is described as follows: cell viability (CellTiter-Glo) relative to plate median (fraction of plate median); higher = more viable cells. The settings on record: 5 µM; treatment time 24 h; reporter: 7TFP. In short, it runs like this: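 Each entry is a luminescence signal normalised to the plate median, averaged over independent replicates. The replicate count was two, and the cells were colorectal cancer lines with stable lentiviral TCF/Wnt firefly luciferase reporters exposed to library compounds at a final 5 µM for 24 h. Firefly luciferase and CellTiterGlo were measured on parallel plates.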
(ATP-based viability assays read luminescence as a measure of living cells.)
On to `CC(=O)OCC(=O)[C@@]1(O)CC[C@H]2[C@@H]3CCC4=CC(=O)C=C[C@]4(C)[C@H]3[C@@H](O)C[C@@]21C`, for which the cell viability amounted to 0.992 ± 0.04.
The result for `Cc1cccc(C(=O)O)c1O` reads 1.02 ± 0.039.
`COCCCOc1cc(C[C@@H](C[C@H](NC(=O)OC(C)(C)C)[C@@H]2C[C@@H](C(C)C)C(=O)O2)C(C)C)ccc1OC` [Borrelidin derivative (C30H49NO7)] showed a cell viability of 1.01 ± 0.072.
The figure for `CCCCCCCCCCCCC[N+](C)(C)Cc1ccccc1` is 0.848 ± 0.095; for `CC(C)C[C@H](NC(=O)[C@@H]1CCCN1)C(=O)N1CCNC(=O)C1=O` [Prolyl-leucyl-diketopiperazine] it is 1.02 ± 0.035; for `CS(C)(=O)=O` it is 1.01 ± 0.081.
The figure for `CC(=O)Nc1cc2nc3ccccc3oc-2cc1=O` [N-Acetylquestiomycin A] is 0.985 ± 0.092; for `NS(=O)(=O)c1cc2c(cc1Cl)NC(C(Cl)Cl)NS2(=O)=O` (stereo unspecified) it is 0.977 ± 0.047; for `C=CC[C@@H]1/C=C(\C)C[C@H](C)C[C@H](OC)[C@H]2O[C@@](O)(C(=O)C(=O)N3CCCC[C@H]3C(=O)O[C@H](/C(C)=C/[C@@H]3CC[C@@H](O)[C@H](OC)C3)[C@H](C)[C@@H](O)CC1=O)[C@H](C)C[C@@H]2OC` it is 1.02 ± 0.22.
`CCCCC[C@H](CC(=O)NO)C(=O)N[C@H](C(=O)N1CCC[C@H]1CO)C(C)C` displayed a cell viability of 0.951 ± 0.0042.
Regarding `CC(C)c1nc(N(C)S(C)(=O)=O)nc(-c2ccc(F)cc2)c1/C=C/[C@@H](O)C[C@@H](O)CC(=O)O`, the cell viability came to 0.93 ± 0.11.
The result for `COc1ccc(-c2cc(=O)c3c(OC)c(OC)c(OC)c(OC)c3o2)cc1OC` reads 0.9 ± 0.064; that for `CC(C)(C)NC[C@H](O)COc1nsnc1N1CCOCC1`, 0.966 ± 0.045; that for `C=C1CCC(C2CC(=O)OC2=O)C(=O)CCC2C1CC2(C)C` (stereo unspecified), 1.01 ± 0.049.
Take `C[C@@H]1C[C@H]2O[C@@H]2/C=C\C=C\C(=O)Cc2c(Cl)c(O)cc(O)c2C(=O)O1` [Radicicol]: the cell viability came out at 1.07 ± 0.035.
The figure for `Cc1ccc(Cl)c(Nc2ccccc2C(=O)O)c1Cl` is 1.04 ± 0.067; for `O=C1NS(=O)(=O)c2ccccc21` it is 0.973 ± 0.052; for `COc1cc2c(cc1OC)Cc1cc(OC)c(OC)cc1Cc1cc(OC)c(OC)cc1C2` it is 1.02 ± 0.055.
`Clc1ccc(C(c2ccccc2Cl)C(Cl)Cl)cc1` (stereo unspecified) registered a cell viability of 0.937 ± 0.013.
The result for `COC[C@H]1O[C@@H](OC2OC[C@@H]3O[C@]4(O[C@H]3[C@H]2OC(=O)C(C)C)O[C@H](C)[C@@](O)(C(C)=O)[C@@H]2OCO[C@H]24)[C@@H](OC)[C@@H](O)[C@@H]1O[C@@H]1O[C@H](C)[C@H](OC)[C@H](O[C@H]2C[C@@]3(C)OC4(C[C@@H](O)[C@H](O[C@H]5C[C@@H](O)[C@H](OC(=O)c6c(C)c(Cl)c(O)c(Cl)c6OC)[C@@H](C)O5)[C@@H](C)O4)O[C@@H]3[C@@H](C)O2)[C@H]1O` (stereo partly specified) [Avilamycin A] reads 0.977 ± 0.033.
The result for `C[C@H](CCC(=O)O)[C@H]1CC[C@H]2[C@@H]3[C@H](O)C[C@@H]4C[C@H](O)CC[C@]4(C)[C@H]3C[C@H](O)[C@]12C` reads 0.99 ± 0.043; that for `COc1cccc2c1C(=O)c1c(O)c3c(c(O)c1C2=O)CC(O)(C(C)O)CC3OC1CC(NC=O)C(O)C(C)O1` (stereo unspecified) [Baumycin C2], 1.02 ± 0.035.
Compound `COc1cc2nc(N3CCN(C(=O)C4CCCO4)CC3)nc(N)c2cc1OC` (stereo unspecified) yielded a cell viability of 1.05 ± 0.05.
The figure for `CC(=O)O[C@H]1CC[C@@]2(C)[C@H](CC[C@@H]3[C@@H]2CC[C@]2(C)[C@@H]4[C@H](C[C@@H]32)O[C@]2(CC[C@@H](C)CO2)[C@H]4C)C1` is 1.01 ± 0.028; for `OC[C@H]1O[C@@H](Oc2ccc(O)cc2)[C@H](O)[C@@H](O)[C@@H]1O` it is 0.965 ± 0.04; for `CC(C(=O)O)c1ccc(-c2ccccc2)c(F)c1` (stereo unspecified) it is 1.09 ± 0.11.
Compound `CC1=CCCC(C)=CCC(C)(C)C=CC1` [HUMULENE (alpha)] came in with a cell viability of 0.978 ± 0.013.
The figure for `O=C1c2ccccc2C(=O)c2c(Cl)cccc21` [Chloro-Anthraquinone] is 1.01 ± 0.027; for `OC1(c2ccc(Cl)c(C(F)(F)F)c2)CCN(CCCC(c2ccc(F)cc2)c2ccc(F)cc2)CC1` it is 0.982 ± 0.14; for `O=c1c(O)c(-c2ccccc2)oc2ccccc12` it is 0.992 ± 0.026.
The figure for `CCN(CC)CCNC(=O)c1cc(Cl)c(N)cc1OC` is 1 ± 0.037; for `CC1(C)OC(=O)NC1=O` it is 0.893 ± 0.18.
The figure for `S=P(N1CC1)(N1CC1)N1CC1` is 0.975 ± 0.036.
Take `CN[C@@H]1[C@H](O)[C@H](NC)[C@H]2O[C@@]3(O)C(=O)C[C@@H](C)O[C@H]3O[C@@H]2[C@H]1O`: the cell viability was 1.04 ± 0.08.
Consider `COc1ccc(CN(CCN(C)C)c2ncccn2)cc1`, for which the cell viability came out at 0.994 ± 0.0057.
Take `NC(=O)c1cc[n+](CC2=C(C(=O)O)N3C(=O)[C@@H](NC(=O)[C@@H](c4ccccc4)S(=O)(=O)[O-])[C@H]3SC2)cc1`: the cell viability came to 1.01 ± 0.055.

For the origin of these results see the supplement of paper PMC6522484.
